Source: PubChem BioAssay
MITF inh: MITF inhibitors, primary screen, biochemical, AlphaScreen, human | inhibition, % at 2.6 µM | 650,000 tested, 0.91% active | AlphaScreen MITF homodimerization, bead proximity signal | AID 1259374, 2018; in the data active means inhibition above about 50%
Target sequence (O75030 whole entry, looked up): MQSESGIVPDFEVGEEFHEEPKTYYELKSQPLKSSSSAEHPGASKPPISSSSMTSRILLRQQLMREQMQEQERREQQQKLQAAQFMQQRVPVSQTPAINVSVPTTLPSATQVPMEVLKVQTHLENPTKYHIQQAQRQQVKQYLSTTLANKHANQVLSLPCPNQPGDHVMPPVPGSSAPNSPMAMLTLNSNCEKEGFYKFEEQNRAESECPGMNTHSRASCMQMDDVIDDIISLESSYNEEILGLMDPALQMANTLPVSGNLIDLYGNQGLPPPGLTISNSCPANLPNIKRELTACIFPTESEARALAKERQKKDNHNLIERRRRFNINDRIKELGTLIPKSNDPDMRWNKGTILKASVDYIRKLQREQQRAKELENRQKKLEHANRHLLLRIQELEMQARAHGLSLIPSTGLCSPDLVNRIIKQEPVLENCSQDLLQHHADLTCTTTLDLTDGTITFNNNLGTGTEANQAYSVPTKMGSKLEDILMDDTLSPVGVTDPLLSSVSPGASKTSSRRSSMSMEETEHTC
GPR151 activ: activators of human GPR151, primary screen, cell-based, PathHunter beta-arrestin, luminescence. 650,000 tested, 1% active. AID 1508602, 2020. G-protein coupled receptor 151 (Homo sapiens), Q8TDV0. PathHunter beta-arrestin GPR151 cells. activation, % at 11.2 µM; in the data active means activation above about 4.9%
TEAD-YAP inh: TEAD-YAP interaction inhibition, primary screen, TEAD-YAP interaction inhibitor project, luminescence, HEK-TIYL cells. TEAD-Gal4/YAP UAS-luciferase luminescence. inhibition, % at 9.12 µM. 640,000 tested, 1.4% active. AID 1259422, 2018; in the data active means inhibition above about 32%
FBW7 activator: FBW7 E3 ligase activators, primary screen, biochemical, AlphaScreen, human; AlphaScreen FBW7–phospho-cyclin E peptide binding, activator screen; normalized activity (activation), % at 26.1 µM; 650,000 tested, 0.13% active; AID 1259310, 2017; F-box/WD repeat-containing protein 7 (Homo sapiens), Q969H0; in the data active means normalized activity above about 1.9%;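 further: purified mutant Fbw7 with reduced substrate affinity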
A number is an active result; - = inactive. Most compounds without a hit are left out; they make up all but 3.5% or so of the library.

SMILES	MITF inh	GPR151 activ	TEAD-YAP inh	FBW7 activator
Cn1c(Nc2nc(NC3CC3)c3ncn(-c4ccsc4)c3n2)nc2ccccc21	-	-	58.6	-
CC(=O)Oc1ccc(C(=O)N2CCN(c3cccc(C)c3C)CC2)cc1	-	-	51	-
Cc1ccc(-n2c(SCc3cc(=O)n4ccccc4n3)nc3[nH]ncc3c2=O)cc1Cl	-	-	33	-
COc1ccc(/C=C2\C=C(c3ccccc3)N(c3ccc(C)cc3C)C2=O)cc1	-	-	45	-
COc1ccccc1-c1nnc(SCc2nc3ccccc3[nH]2)n1C	-	-	-	-
COC(=O)COc1ccc2c(C)c(C)c(=O)oc2c1C	-	-	-	-
CCCCOC(=O)c1ccc(Nc2nc(C)c([N+](=O)[O-])c(Nc3ccc(C(=O)OCCCC)cc3)n2)cc1	-	-	-	-
COc1cc2c(cc1OC)C(c1cc3cccc(C)c3[nH]c1=O)NCC2 (centres undefined)	-	-	-	-
Cc1cc2c(cc1C)C(c1ccccc1OC(C)C)CC(=O)N2 (centres undefined)	-	-	55.2	-
O=C(O)c1ccc(C2Nc3ccc([N+](=O)[O-])cc3C3C=CCC32)cc1 (centres undefined)	76.2	-	-	-
COc1ccc(CCNC(=O)CCn2c(SCC(=O)N3CCN(c4ccccc4OC)CC3)nc3ccccc3c2=O)cc1OC	-	-	-	-
O=S(=O)(/N=C(/c1ccccc1)N1CCc2ccccc2C1)c1ccc(F)cc1	-	-	-	-
COc1cc(Nc2nc(Nc3ccc(N4CCOCC4)cc3)c3ncn(C(C)C)c3n2)cc(OC)c1OC	-	-	33	-
COc1cc(/C=N/NC(=O)COc2ccc(Cl)cc2Br)ccc1O	-	-	-	-
CSc1ccc(CN(CCO)Cc2ccccc2)cc1	-	-	-	-
Cc1ccc(/C=C/C(=O)Nc2sccc2C(N)=O)o1	-	-	-	-
COc1ccc(/C=C(/C#N)c2nc3ccccc3[nH]2)cc1	-	-	-	-
COc1cc(OC)cc(C(=O)Nc2cc(C(=O)N(C)Cc3ccccc3)ccc2N2CC3CC(C2)c2cccc(=O)n2C3)c1 (centres undefined)	-	-	-	-
c1ccc(-n2cnc3c(NCCN4CCOCC4)nc(Nc4ccccn4)nc32)cc1	-	-	35	-
O=C(Nc1cccc2ccccc12)c1ccccc1C(=O)NC1CC1	-	-	-	-
O=C(NCc1cccnc1)c1ccc2nc(Nc3ncccn3)sc2c1	-	-	-	-
CN(c1ccc(Br)cc1)S(=O)(=O)c1ccc2c(c1)oc(=O)n2C	-	-	34.0	-
CCOc1ccc2nc(SCCC(=O)Nc3ccccc3)sc2c1	-	-	36	-
Cc1nn(-c2ccc(F)cc2)c2ncc(C(=O)NCCCn3ccnc3)c(Cl)c12	-	-	65.4	-
O=C(Nc1ccc2nc(NC(=O)C3CCCCC3)sc2c1)C1CCCCC1	-	-	40	-
SMILES	MITF inh	GPR151 activ	TEAD-YAP inh	FBW7 activator
CCCNC(=O)c1ccnc(N2CCCC(C(=O)N(CC)CC)C2)c1 (centres undefined)	-	-	-	-
NC(=O)c1c(NC(=O)c2ccc(Br)o2)sc2c1CCCCC2	-	-	85	-
NC1=NN=C(c2ccc3c(c2)OCCO3)CS1	-	-	-	-
O=C(O)Cc1ccc(NCc2cccnc2)cc1	-	-	-	-
CC(C)[C@H]1NC(=O)[C@H]2CN(C(=O)c3ccccc3)CCN2C1=O	-	-	-	-
CCN(CC)c1nc(Nc2ccc(N3CCOCC3)cc2)nc(Nc2ccc(-n3ccnc3)cc2)n1	-	-	65	-
CC1CN(C(=O)Cn2cc(SCC(N)=O)c3ccccc32)CC(C)O1 (centres undefined)	-	-	-	-
Cc1ccc2nc(-c3ccc(O)cc3)sc2c1	-	-	98.0	-
CC(C)Cn1c(SCC(=O)N2CC(=O)Nc3ccccc32)nnc1-c1ccccc1F	-	-	-	-
Cc1ccc(C(=O)Nc2ncc3c(n2)CC(c2cccs2)CC3=O)cc1 (centres undefined)	-	-	-	-
Cc1ccc2[nH]c(=O)c(CN(CC3COCCO3)C(=O)Nc3ccccc3Cl)cc2c1 (centres undefined)	-	-	37	-
O=C(Nc1ccc2c(c1)CN(C(=O)C1CCOC1)CC2)c1ccc(C(F)(F)F)cc1 (centres undefined)	-	-	-	-
CCOc1ccc(-n2c(=O)c3sccc3n(CC(=O)N(CC)CC)c2=O)cc1	-	-	-	-
Cc1ccc(Cn2cnc3c(cnn3-c3cccc(Cl)c3)c2=O)cc1	-	-	-	-
CC(=C/c1ccccc1)/C=N/n1c(-c2ccncc2)n[nH]c1=S	-	-	39	-
CC(Nc1ccccc1)C(=O)N1CCc2ccccc21 (centres undefined)	-	-	-	-
O=C(N/N=C/c1ccccc1O)c1cccc2cc[nH]c12	-	-	81	-
Nc1c(C(F)(F)F)cc(C(F)(F)F)cc1C(F)(F)F	-	-	-	-
COc1cccc(C(=O)N2CCN(c3cccc(C)c3C)CC2)c1	-	-	33	-
O=C(Nc1cc(Cl)ccc1Cl)/C(=C/c1cccc([N+](=O)[O-])c1)NC(=O)C1CCCCC1	-	-	-	-
COc1cccc(C(=O)Nn2c(=S)[nH]c3ccccc3c2=O)c1	-	-	40	-
Cc1cc(C(=O)N[C@@H](C)Cn2nnn(-c3ccco3)c2=O)on1	-	-	-	-
C[C@@H](c1ccccc1)n1c(=O)[nH]c2ncc(-c3ccc(C(=O)N4CCOCC4)cc3)nc21	-	-	-	2.0
Cc1ccc(C(=O)N/N=C\c2ccccc2OC(=O)c2ccco2)cn1	-	-	-	-
COc1cc(C2CC(c3c(O)ccc4ccccc34)=NN2)ccc1O (centres undefined)	-	-	61	-
SMILES	MITF inh	GPR151 activ	TEAD-YAP inh	FBW7 activator
Fc1ccccc1N1CCN(c2nc3ccccc3n3cnnc23)CC1	-	-	-	-
CC(C)CS(=O)(=O)C1=NSC2=NC(=O)/C(=C\c3ccc([N+](=O)[O-])o3)C(=N)N21	65.5	-	-	-
O=C(Cn1cnc2scc(-c3ccccc3)c2c1=O)N1CCC2(CC1)OCCO2	-	-	-	-
COc1ccc(C2C(C(=O)OC(C)C)=C(C)N=c3s/c(=C\c4cccnc4)c(=O)n32)cc1 (centres undefined)	-	-	-	-
O=C(/C=C/c1ccco1)NC(=S)NCc1cccnc1	-	-	47.4	-
COc1ccc(CN2C(=S)N(C)C(=O)C2CC(=O)Nc2ccccc2)cc1 (centres undefined)	-	-	-	-
COc1cc(Nc2nc(NCCN3CCOCC3)c3ncn(-c4ccsc4)c3n2)cc(OC)c1OC	-	-	49	-
C=CC[C@@H]1CC=C[C@@H](C)N1C(=O)CCC1(Cc2cccs2)CCC(=O)N1 (some centres undefined)	-	-	-	-
COc1ccc(C(=O)[C@@H]2[C@@H](c3cccs3)C(C#N)(C#N)[C@H]3C=Cc4ccccc4N23)cc1	-	-	55	-
COC(=O)c1cc(NS(=O)(=O)c2ccc(N3CCOCC3)c(N3C(=O)C4C5C=CC(C5)C4C3=O)c2)cc(C(=O)OC)c1 (centres undefined)	-	-	-	-
c1ccc(-c2cc(NCc3ccncc3)nc(-c3ccccn3)n2)cc1	-	-	37.2	-
Cc1ccccc1CSc1nc2ccsc2c(=O)n1CCc1ccc(Cl)cc1	-	-	-	-
COc1ccc(CN2C(=O)C(=O)c3cc(Br)ccc32)cc1	-	-	64	-
COc1ccc(-c2csc(=Nc3ccccc3)n2CCCO)cc1OC	-	-	-	-
